# Experimental data: the supplement of paper PMC9925115
# ± gives the uncertainty stated by the source.
# Legend:
# [1] = tested on: FLX1; test: cell viability z-score within plate (CellTiter-Glo), mean of 3 biological replicates; higher = higher viability relative to plate (less growth inhibition); conditions: 2 µM; time (hr): 120
# Method: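 FLX1 fibrolamellar carcinoma cells (DNAJB1-PRKACA fusion), 600 cells/well in 384-well plates, treated with a Selleck kinase inhibitor library (L1200) at 2 uM for 5 days (120 hr); viability by CellTiter-Glo. A z-score was computed within each plate and averaged over three biological replicates.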
# [2] = tested on: FLX1 + dox-induced PRKAR1A G325D; test: difference in log2 fold change of viability vs plate median (dox-induced PRKAR1A G325D minus uninduced); higher = compound less effective when PKA is inhibited; conditions: concentration: not stated (2 or 5 uM); 5 days
# Method: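 For each plate a log2 fold change vs the plate median was derived, and the values without dox were subtracted from those with dox, averaged over three biological replicates.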
SMILES,cell viability z-score within plate [1],difference in log2 fold change of viability [2]
C=CC(=O)Nc1cccc(Sc2nc(Nc3ccc(N4CCN(C)CC4)cc3)ncc2Cl)c1,0.081 ± 0.26,0.0442
CN1CCN(c2nc(C3=C(c4c[nH]c5ccccc45)C(=O)NC3=O)c3ccccc3n2)CC1 [Sotrastaurin],0.764 ± 0.47,-0.157
CCn1c2ccccc2c2cc(Nc3ccnc(NCCCN4CCOCC4)n3)ccc21,1.38 ± 0.26,0.808
Nc1ncnc2c1c(-c1cnc3[nH]ccc3c1)nn2C1CCCC1,-0.241 ± 0.65,0.363
Cc1cnc(NC(=O)Nc2cc(Br)c(C)cc2OC[C@@H]2CNCCO2)cn1,0.709 ± 0.31,1.29
"CCCS(=O)(=O)Nc1ccc(F)c(C(=O)c2c[nH]c3ncc(-c4ccc(Cl)cc4)cc23)c1F [Vemurafenib (PLX4032, RG7204)]",-3.08 ± 1.3,0.336
C[C@]1(O)C[C@@H](c2nc(-c3ccc4ccc(-c5ccccc5)nc4c3)c3c(N)nccn32)C1 [Linsitinib (OSI-906)],0.624 ± 0.4,0.468
COc1ccc(F)c(F)c1C(=O)c1cnc(NC2CCN(S(C)(=O)=O)CC2)nc1N,0.272 ± 0.44,0.247
C=CC(=O)Nc1cccc(Nc2nc(Nc3ccc(OCCOC)cc3)ncc2F)c1,-0.411 ± 0.22,-0.726
O=C(NOCC(O)CO)c1cc(Br)c(F)c(F)c1Nc1ccc(I)cc1F (stereo not drawn),0.628 ± 0.22,-1.06
"Nc1cc(C(F)(F)F)c(-c2cc(N3CCOCC3)nc(N3CCOCC3)n2)cn1 [Buparlisib (BKM120, NVP-BKM120)]",-0.0175 ± 0.38,0.841
COc1cc2nccc(Oc3ccc(NC(=O)NC4CC4)c(Cl)c3)c2cc1C(N)=O [Lenvatinib (E7080)],-0.399 ± 0.11,-0.0902
COCCOc1ccc2c(c1)ncn2-c1ccc2cccc(N3CCC(N)CC3)c2n1,0.546 ± 0.4,-0.262
Oc1cc(O)cc(/C=C/c2ccc(O)c(O)c2)c1 [Piceatannol],-0.333 ± 0.2,-0.236
Cc1ccc(F)c(NC(=O)Nc2ccc(-c3cccc4[nH]nc(N)c34)cc2)c1 [Linifanib (ABT-869)],0.077 ± 0.57,0.386
CC(C)(C)NS(=O)(=O)c1cncc(-c2cc(F)c3nc(N)nn3c2)c1,0.16 ± 0.77,-0.0394
Cc1nc(Nc2n[nH]c3c2CN(C(=O)N[C@H](CN(C)C)c2ccccc2)C3(C)C)c2sccc2n1,1.12 ± 0.47,0.871
COc1cc(Nc2ncc3c(n2)-c2ccc(Cl)cc2C(c2c(F)cccc2OC)=NC3)ccc1C(=O)O [Alisertib (MLN8237)],0.451 ± 0.63,-0.903
Nc1nc(N)c(N=O)c(OCC2CCCCC2)n1,0.662 ± 0.19,-0.216
"C[C@H](Nc1ncnc2nc[nH]c12)c1cc2cccc(Cl)c2c(=O)n1-c1ccccc1 [Duvelisib (IPI-145, INK1197)]",0.585 ± 0.95,-0.0226
Cc1nc(Nc2cnn(C3CCNCC3)c2)nc2c1N(C)C(=O)c1cc3ccccc3cc1N2C,1.62 ± 0.12,-0.568
O=C1Nc2ccc(I)cc2/C1=C/c1cc(Br)c(O)c(Br)c1,1.53 ± 0.35,1.35
S=C(NCc1ccc2c(c1)OCO2)N1CCN(c2ncnc3c2oc2ccccc23)CC1 [Amuvatinib (MP-470)],-0.826 ± 0.77,0.22
CNc1nc(Nc2cnn([C@H]3CCN(C4COC4)C[C@@H]3F)c2Cl)ncc1C(F)(F)F,,-0.177

SMILES,cell viability z-score within plate [1],difference in log2 fold change of viability [2]
C#Cc1cccc(Nc2ncnc3cc(OCCOC)c(OCCO)cc23)c1,-0.584 ± 1.3,-0.763
Nc1nc(Nc2ccc(S(N)(=O)=O)cc2)nn1C(=O)c1c(F)cccc1F,-2.24 ± 0.22,0.0351
O=C1NC(=O)/C(=C/c2ccc3c(c2)OC(F)(F)O3)S1,-0.962 ± 0.62,-0.0198
CN1CCN(c2ccc(Nc3cc(-c4cccc(-n5ccc6cc(C7CC7)cc(F)c6c5=O)c4CO)cn(C)c3=O)nc2)CC1,-0.244 ± 0.38,-0.059
CN1CCN(c2cccc(Nc3nc4c(-c5ccc(S(C)(=O)=O)cc5)cccn4n3)c2)CC1,1.01 ± 0.27,-0.93
Cc1ccc(NC(=O)c2cccc(C(C)(C)C#N)c2)cc1Nc1ccc2ncn(C)c(=O)c2c1,-1.84 ± 0.14,0.173
COc1cc(CCc2cc(NC(=O)c3ccc(N4CC(C)NC(C)C4)cc3)n[nH]2)cc(OC)c1 (stereo not drawn),1.18 ± 0.41,-0.468
CCCNC(=O)Nc1ccc(Oc2ncnc3cc(OC)c(OC)cc23)cc1Cl,0.704 ± 0.077,-0.22
Cc1cc(N2CCOCC2)cc2[nH]c(-c3c(NC[C@@H](O)c4cccc(Cl)c4)cc[nH]c3=O)nc12,-0.387 ± 0.41,-1.17
C=CC(=O)Nc1ccc2ncnc(Nc3cccc(Br)c3)c2c1,-1.55 ± 0.85,-0.936
Cc1csc(-c2nnc(Nc3ccc(Oc4ncccc4-c4ccnc(N)n4)cc3)c3ccccc23)c1,-0.507 ± 1.2,0.188
Cc1nc(NC(=O)N2CCC[C@H]2C(N)=O)sc1-c1ccnc(C(C)(C)C(F)(F)F)c1 [Alpelisib (BYL719)],0.524 ± 0.28,0.385
CC1=C(C(=O)Nc2cc3cn[nH]c3cc2F)C(c2ccc(C(F)(F)F)cc2)CC(=O)N1 (stereo not drawn),1.02 ± 0.74,0.418
Cc1nc(N)sc1-c1ccnc(Nc2ccc(N3CCOCC3)cc2)n1,0.352 ± 0.28,0.455
Cc1cc(F)c(Nc2ncnc3cc(OCc4ccccc4)ccc23)cc1O,-0.328 ± 0.22,0.0836
N#C/C(=C\c1ccc(O)c(O)c1)C(=O)NCc1ccccc1 [AG-490 (Tyrphostin B42)],-0.668 ± 1.4,-0.0065
Cc1cc(C(C)Nc2ccccc2)c2nc(N3CCOCC3)cc(=O)n2c1 (stereo not drawn),-0.144 ± 0.28,0.222
COc1ccc(-c2nc(N3CCOCC3)c3sc(CN(C)c4ncc(C(=O)NO)cn4)cc3n2)cn1,-0.258 ± 0.92,0.159
NC1(Cc2ccc(Cl)cc2)CCN(c2ncnc3[nH]ccc23)CC1,-0.404 ± 1.4,0.655
CN(C)CCCn1cc(C2=C(c3c[nH]c4ccccc34)C(=O)NC2=O)c2ccccc21,-0.651 ± 0.3,-0.243
CN1CCC(COc2cnc(-c3cccc(Cn4nc(-c5cccc(C#N)c5)ccc4=O)c3)nc2)CC1,-0.645 ± 0.46,-0.973
Cn1cc(-c2ccc3nnc(C(F)(F)c4ccc5ncccc5c4)n3n2)cn1,-0.299 ± 0.51,0.158
CCCCOc1c(C(=O)c2c(F)cc(C)cc2F)c[nH]c2nncc1-2,-0.865 ± 0.43,0.486
